Measured values from the supplement of paper PMC7411054.
Structures can show the parent of a compound that is named as a salt.

Experiments:
Settings in all cases: treatment time: 24 h
HepG2-ACTB-RAB5A = assay: lowest phenotypically active concentration; higher = less potent
Method in brief: (§1)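 Four wells per concentration (0.3, 1, 3 or 9 µM) were treated for 24 h in each of fifteen gene-edited reporter lines from A549, HepG2 and WPMY1 cells, then imaged live. After normalising live-cell features to solvent control wells, deviation was defined as ≥3 of 4 wells lying past the 95th percentile of control Euclidean distances. Reproducibility was defined as a median replicate Pearson correlation above the 95th percentile of non-replicates. Both had to hold for phenotypic activity.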

HepG2-CANX-COX4 = assay: as above
Method in brief: as §1

HepG2-GM130-SQSTM1 = assay: as above
Method in brief: as §1

HepG2-TUBA1B-RELA = assay: as above
Method in brief: as §1

WPMY1-ACTB-RAB5A [1] = assay: as above
Method in brief: as §1

WPMY1-CANX-COX4 = assay: as above
Method in brief: as §1

WPMY1-GM130-SQSTM1 = assay: as above
Method in brief: as §1

WPMY1-TP53BP1-CLTA = assay: as above
Method in brief: as §1

WPMY1-TUBA1B-RELA = assay: as above
Method in brief: as §1

WPMY1-ACTB-RAB5A [2] = assay: phenotypically active (imaging signature differs from DMSO and reproducible) at any of 0.3-9 uM (binary (1 = active, 0 = inactive)); higher = active
Method in brief: as §1

CC[C@]1(O)C[C@@H]2CN(CCc3c([nH]c4ccccc34)[C@@](C(=O)OC)(c3cc4c(cc3OC)N(C=O)[C@H]3[C@@](O)(C(=O)OC)[C@H](OC(C)=O)[C@]5(CC)C=CCN6CC[C@]43[C@@H]65)C2)C1 [vincristine]
active: phenotypically active (WPMY1-ACTB-RAB5A [2]) 1
≤ 0.3 µM: lowest phenotypically active concentration (HepG2-ACTB-RAB5A) | lowest phenotypically active concentration (HepG2-CANX-COX4) | lowest phenotypically active concentration (HepG2-GM130-SQSTM1) | lowest phenotypically active concentration (HepG2-TUBA1B-RELA) | lowest phenotypically active concentration (WPMY1-ACTB-RAB5A [1]) | lowest phenotypically active concentration (WPMY1-CANX-COX4) | lowest phenotypically active concentration (WPMY1-GM130-SQSTM1) | lowest phenotypically active concentration (WPMY1-TP53BP1-CLTA) | lowest phenotypically active concentration (WPMY1-TUBA1B-RELA)

CC1=C(C(=O)Nc2cc3cn[nH]c3cc2F)C(c2ccc(C(F)(F)F)cc2)CC(=O)N1 (stereo not given)
3 µM: lowest phenotypically active concentration (WPMY1-TP53BP1-CLTA)
≤ 0.3 µM: lowest phenotypically active concentration (HepG2-ACTB-RAB5A) | lowest phenotypically active concentration (HepG2-CANX-COX4) | lowest phenotypically active concentration (HepG2-GM130-SQSTM1) | lowest phenotypically active concentration (HepG2-TUBA1B-RELA) | lowest phenotypically active concentration (WPMY1-ACTB-RAB5A [1]) | lowest phenotypically active concentration (WPMY1-CANX-COX4) | lowest phenotypically active concentration (WPMY1-GM130-SQSTM1) | lowest phenotypically active concentration (WPMY1-TUBA1B-RELA)
active: phenotypically active (WPMY1-ACTB-RAB5A [2]) 1

CCc1cc(-c2n[nH]c(C)c2-c2ccc3c(c2)OCCO3)c(O)cc1O
3 µM: lowest phenotypically active concentration (HepG2-ACTB-RAB5A) | lowest phenotypically active concentration (HepG2-CANX-COX4) | lowest phenotypically active concentration (HepG2-GM130-SQSTM1) | lowest phenotypically active concentration (WPMY1-ACTB-RAB5A [1]) | lowest phenotypically active concentration (WPMY1-CANX-COX4) | lowest phenotypically active concentration (WPMY1-GM130-SQSTM1) | lowest phenotypically active concentration (WPMY1-TP53BP1-CLTA) | lowest phenotypically active concentration (WPMY1-TUBA1B-RELA)
9 µM: lowest phenotypically active concentration (HepG2-TUBA1B-RELA)
active: phenotypically active (WPMY1-ACTB-RAB5A [2]) 1

COc1ccc(N(C)c2nc(C)nc3ccccc23)cc1 [MPC 6827 hydrochloride]
active: phenotypically active (WPMY1-ACTB-RAB5A [2]) 1
≤ 0.3 µM: lowest phenotypically active concentration (HepG2-ACTB-RAB5A) | lowest phenotypically active concentration (HepG2-CANX-COX4) | lowest phenotypically active concentration (HepG2-GM130-SQSTM1) | lowest phenotypically active concentration (HepG2-TUBA1B-RELA) | lowest phenotypically active concentration (WPMY1-ACTB-RAB5A [1]) | lowest phenotypically active concentration (WPMY1-CANX-COX4) | lowest phenotypically active concentration (WPMY1-GM130-SQSTM1) | lowest phenotypically active concentration (WPMY1-TP53BP1-CLTA) | lowest phenotypically active concentration (WPMY1-TUBA1B-RELA)

CC1(C)CC(=O)C2=C(C1)NC(=S)NC2c1cccc(O)c1 (stereo not given) [Dimethylenastron]
active: phenotypically active (WPMY1-ACTB-RAB5A [2]) 1
1 µM: lowest phenotypically active concentration (HepG2-ACTB-RAB5A) | lowest phenotypically active concentration (HepG2-CANX-COX4) | lowest phenotypically active concentration (HepG2-GM130-SQSTM1) | lowest phenotypically active concentration (HepG2-TUBA1B-RELA) | lowest phenotypically active concentration (WPMY1-ACTB-RAB5A [1]) | lowest phenotypically active concentration (WPMY1-GM130-SQSTM1) | lowest phenotypically active concentration (WPMY1-TP53BP1-CLTA) | lowest phenotypically active concentration (WPMY1-TUBA1B-RELA)
3 µM: lowest phenotypically active concentration (WPMY1-CANX-COX4)

CC[C@@H](N)CNc1ccnc(-c2cc(-c3cnn(C)c3)ccc2O)n1
1 µM: lowest phenotypically active concentration (HepG2-ACTB-RAB5A) | lowest phenotypically active concentration (HepG2-CANX-COX4) | lowest phenotypically active concentration (HepG2-GM130-SQSTM1) | lowest phenotypically active concentration (HepG2-TUBA1B-RELA) | lowest phenotypically active concentration (WPMY1-CANX-COX4) | lowest phenotypically active concentration (WPMY1-GM130-SQSTM1) | lowest phenotypically active concentration (WPMY1-TP53BP1-CLTA) | lowest phenotypically active concentration (WPMY1-TUBA1B-RELA)
active: phenotypically active (WPMY1-ACTB-RAB5A [2]) 1
3 µM: lowest phenotypically active concentration (WPMY1-ACTB-RAB5A [1])

N#Cc1c(C2CCNCC2)cc(-c2c(O)cccc2OCC2CC2)nc1N
active: phenotypically active (WPMY1-ACTB-RAB5A [2]) 1
9 µM: lowest phenotypically active concentration (HepG2-ACTB-RAB5A) | lowest phenotypically active concentration (HepG2-CANX-COX4) | lowest phenotypically active concentration (HepG2-GM130-SQSTM1) | lowest phenotypically active concentration (HepG2-TUBA1B-RELA) | lowest phenotypically active concentration (WPMY1-GM130-SQSTM1) | lowest phenotypically active concentration (WPMY1-TP53BP1-CLTA) | lowest phenotypically active concentration (WPMY1-TUBA1B-RELA)
3 µM: lowest phenotypically active concentration (WPMY1-ACTB-RAB5A [1]) | lowest phenotypically active concentration (WPMY1-CANX-COX4)

CC(C)n1nc(-c2cc3cc(O)ccc3[nH]2)c2c(N)ncnc21
3 µM: lowest phenotypically active concentration (WPMY1-TUBA1B-RELA)
active: phenotypically active (WPMY1-ACTB-RAB5A [2]) 1
1 µM: lowest phenotypically active concentration (HepG2-ACTB-RAB5A) | lowest phenotypically active concentration (HepG2-TUBA1B-RELA) | lowest phenotypically active concentration (WPMY1-ACTB-RAB5A [1]) | lowest phenotypically active concentration (WPMY1-CANX-COX4) | lowest phenotypically active concentration (WPMY1-GM130-SQSTM1) | lowest phenotypically active concentration (WPMY1-TP53BP1-CLTA)
≤ 0.3 µM: lowest phenotypically active concentration (HepG2-CANX-COX4) | lowest phenotypically active concentration (HepG2-GM130-SQSTM1)

O=C1Nc2ccc(F)cc2C1=C1Nc2ccccc2C1=NO [5'-Fluoroindirubinoxime]
active: phenotypically active (WPMY1-ACTB-RAB5A [2]) 1
≤ 0.3 µM: lowest phenotypically active concentration (HepG2-ACTB-RAB5A) | lowest phenotypically active concentration (HepG2-CANX-COX4) | lowest phenotypically active concentration (WPMY1-CANX-COX4) | lowest phenotypically active concentration (WPMY1-TP53BP1-CLTA)
1 µM: lowest phenotypically active concentration (HepG2-GM130-SQSTM1) | lowest phenotypically active concentration (HepG2-TUBA1B-RELA) | lowest phenotypically active concentration (WPMY1-ACTB-RAB5A [1]) | lowest phenotypically active concentration (WPMY1-GM130-SQSTM1) | lowest phenotypically active concentration (WPMY1-TUBA1B-RELA)

Cc1cc(Nc2nc(N[C@@H](C)c3ncc(F)cn3)ncc2Cl)n[nH]1
9 µM: lowest phenotypically active concentration (WPMY1-CANX-COX4) | lowest phenotypically active concentration (WPMY1-GM130-SQSTM1)
3 µM: lowest phenotypically active concentration (HepG2-CANX-COX4) | lowest phenotypically active concentration (HepG2-GM130-SQSTM1) | lowest phenotypically active concentration (WPMY1-ACTB-RAB5A [1]) | lowest phenotypically active concentration (WPMY1-TP53BP1-CLTA) | lowest phenotypically active concentration (WPMY1-TUBA1B-RELA)
active: phenotypically active (WPMY1-ACTB-RAB5A [2]) 1
1 µM: lowest phenotypically active concentration (HepG2-ACTB-RAB5A) | lowest phenotypically active concentration (HepG2-TUBA1B-RELA)
